# PubChem BioAssay (Tox21)
# Results filed as inconclusive are left out. Where a call stands in place of a potency, no number is given. Active and inactive are the calls of the source. The call rests on the fitted dose curve; in most records, active means well fitted cell-killing curve with a large enough effect in the repeat runs; inconclusive means weak or mixed curves, or effect the other way; inactive means flat fitted curve, though single readings scatter.
# Test: qHTS RealTime-Glo MT Cell Viability Assay in HEK293 cells - 24 hour (AID 1224886); further: top concentration of the series differs between compounds; nearly all actives have a fitted effect of over 50% in size
# Settings: RealTime-Glo luminescence; series mostly up to 76.8 µM
# Procedure, shortened: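 Quantitative high-throughput screen of the Tox21 10K library in HEK293: cells and RealTime-Glo reagents plated together, compound added at 5 h, luminescence monitored through 40 h at 37 C.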
row,SMILES,Potency
1,C=CCOc1c(Br)cc(Br)cc1Br,inactive
2,O=C1OC(=O)c2ccccc21,inactive
3,CC(C)CCCC(C)CC=O (stereo not drawn),inactive
4,OC[C@@H](O)[C@H](O)[C@@H](O)[C@@H](O)CO,inactive
5,O=C(CN1CCN(Cc2ccc3c(c2)OCO3)CC1)N1c2ccccc2Sc2ccccc21,inactive
6,C=CCOC(=O)c1ccc(C(=O)OCC=C)c(C(=O)OCC=C)c1,inactive
7,CCOC(=O)C(=O)c1csc(NC=O)n1,inactive
8,Nc1ccc(C(=O)OCC(O)CO)cc1 (stereo not drawn),inactive
9,CC(CC(=O)O)CC(C)(C)C (stereo not drawn),inactive
10,CC(C)C(=O)c1ccccc1,inactive
11,CC(C)C(=O)Nc1cccc(C(F)(F)F)c1,inactive
12,NC(=O)NNC(N)=O,inactive
13,O=C(O)c1c(Cl)ccc(Cl)c1Cl,inactive
14,CCCCCC(=O)OCC,inactive
15,CCC1COC(=O)O1 (stereo not drawn),inactive
16,Cc1ccc(C(=O)C(=O)O)cc1C,inactive
17,CC(=O)/C=C/c1ccco1,inactive
18,CC(C)(c1ccc(Oc2ccc3c(c2)C(=O)OC3=O)cc1)c1ccc(Oc2ccc3c(c2)C(=O)OC3=O)cc1,inactive
19,O=S(=O)(O)CCO,inactive
20,CCCCCCCCCCCCC1CO1 (stereo not drawn),inactive
21,CCCCCCCCCCCCOC(C)=O,inactive
22,CO[Si](CCCS)(OC)OC,inactive
23,Cc1cccc(C(=O)O)c1[N+](=O)[O-],inactive
24,CC(C)(C)NCCO,inactive
25,CC(=O)OC(C)c1ccccc1 (stereo not drawn),inactive
26,O=C(O)c1ccccc1C(=O)Nc1ccc(S(=O)(=O)Nc2nccs2)cc1,inactive
27,CC1=CC[C@H](CC=O)C1(C)C,inactive
28,CN(C)CCOCCN(C)CCO,inactive
